The full list was thinned out, with hits kept by preference.
G9a inh: G9a (human) methyltransferase inhibition; hit rate 8.8% among 350,000; Potency, µM (series often up to 102 µM), for the others: at the highest dose activity, negative = inhibition, usual class: inhibitors; G9a H3K9 monomethylation, AlphaScreen, 2 h; Q96KQ7; also: % is scaled to controls: 0 for no effect and ±100 for the full control effect; nearly all actives have a fitted effect of over 75% in size
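Chemiluminescent proximity detection of H3K9 monomethylation, read after 10 min bead incubation in the dark. Reaction: 20 nM G9a, 500 nM biotin-H3K9 peptide, 20 uM SAM cofactor, 2 h, room temperature, following 15 min enzyme-compound preincubation.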
ALOX12 inh: blocks human arachidonate 12S-lipoxygenase; P18054; purified 12hLO, xylenol orange hydroperoxide absorbance; Potency, µM (highest dose often 108 µM), for the others: at the highest dose activity change, negative = inhibition, usual class: inhibitors; hit rate 1.1% among 580,000; also: % is scaled to controls: 0 for no effect and ±100 for the full control effect
Target sequence (P18054 whole entry, looked up): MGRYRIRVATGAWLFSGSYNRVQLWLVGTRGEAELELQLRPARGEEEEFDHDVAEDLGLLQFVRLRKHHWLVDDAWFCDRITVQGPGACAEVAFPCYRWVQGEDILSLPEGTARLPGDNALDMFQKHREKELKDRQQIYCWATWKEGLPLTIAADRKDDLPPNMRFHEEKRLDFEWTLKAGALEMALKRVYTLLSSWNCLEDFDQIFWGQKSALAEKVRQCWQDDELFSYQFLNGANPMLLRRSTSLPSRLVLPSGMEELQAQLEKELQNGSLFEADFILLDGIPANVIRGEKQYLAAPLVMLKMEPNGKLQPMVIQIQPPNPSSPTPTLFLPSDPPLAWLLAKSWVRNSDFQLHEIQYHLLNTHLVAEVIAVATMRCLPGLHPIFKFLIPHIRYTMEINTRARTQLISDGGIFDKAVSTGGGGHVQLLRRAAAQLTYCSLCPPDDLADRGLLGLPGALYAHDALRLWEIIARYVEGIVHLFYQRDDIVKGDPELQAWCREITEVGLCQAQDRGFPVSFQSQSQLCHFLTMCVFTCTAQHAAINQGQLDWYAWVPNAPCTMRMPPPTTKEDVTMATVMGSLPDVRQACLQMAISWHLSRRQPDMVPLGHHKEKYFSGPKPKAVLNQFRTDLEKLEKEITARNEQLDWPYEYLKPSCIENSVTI
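Purified human 12hLO (150 nM final) in 25 mM Hepes, 0.01% Triton X-100, pH 7.0 was preincubated 15 min at room temperature with compound. Then 40 uM arachidonic acid was added, 30 min. Hydroperoxide was read by Fe-XO absorbance ratio 573/405 nm.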
GRP78 ERSR act: induces the endoplasmic reticulum stress response in human glioma cells | hit rate 0.02% among 420,000 | Potency, µM, without a hit: at the highest dose activation, actives largely listed as activators | U87-MG GRP78 promoter luciferase reporter, 16 h | AID 602332; also: series mostly up to about 76 µM; % of control where 0% means no effect; nearly all actives have a fitted effect of over 35% in size
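ERSR induction read as luciferase luminescence (Bright-Glo, 10 min at room temperature) in stably transfected human U87-MG glioma cells exposed to compounds for 16 h, using GRP78 as sensor.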
Sfp inh: Sfp phosphopantetheinyl transferase inhibition; Potency, µM, for inactives: largest response in the series, negative = inhibition, hits mostly inhibitors; Q9F4F7; hit rate 3.5% among 310,000; AID 1490; Biochemical Sfp PPTase activity, qHTS;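 also: the enzyme is Sfp with the accession as filed and its product quenches rhodamine fluorescence; 0% = enzyme reaction without inhibitor and -100% = no enzyme wells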
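Step 1, compound plus 15 nM Sfp-PPTase, 15 min, room temperature. Step 2, add rhodamine-CoA (5 uM) and BHQ-2-YbbR (12.5 uM). Step 3, read 525/598 nm fluorescence at 0 and 30 min.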
VDR inh: inhibitors of human vitamin D receptor; P11473; VDR-SRC2-3 peptide fluorescence polarization, 2 h; Potency, µM, for the others: max response, negative = inhibition, usual class: inhibitors; hit rate 0.93% among 400,000; AID 504847; also: % is scaled to controls: 0 for no effect and ±100 for the full control effect
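Compounds are added to VDR with labelled SRC2-3 coactivator peptide and held 2 h at room temperature. Inhibition of the VDR–peptide interaction is then read as a change in fluorescence polarization.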
* hit, by the source's call; u = inconclusive; x = no result given; [ ] = another dose, or the depositor's remark. Calls follow the shape of the dose curve; as a rule, active = well fitted curve in the direction sought with a large enough effect; inconclusive = small, poorly fitted or top-dose-only effect, or another doubt; inactive = no such curve, though single readings can be large; an effect the other way counts as inactive or inconclusive. Potency is read from the fitted curve at half-maximal effect.

SMILES | G9a inh | ALOX12 inh | GRP78 ERSR act | Sfp inh | VDR inh
O=C(CCc1ccccc1)N1CCN(c2ccccc2F)CC1 | 3% | -7% | -3% | 20% | 1%
Cc1cc([N+](=O)[O-])nn1CC(=O)Nc1cccc2nonc12 | 56µM* | -22% | -6% | -26% | -1%
Nc1nnnn1NCc1cc(Cl)ccc1OCc1ccc(F)cc1Cl | x | 3% | x | x | x
COc1ccc(NC(=O)C2CC(c3ccc(OC)c(OC)c3)=NO2)cc1OC (configuration not stated) | u | 0% | -7% | -15% | -14%
Cc1ccc(Nc2nc(C(N)=O)c(NC(=O)c3ccccc3Br)s2)cc1 | -23%[59 µM] | 14µM* | 2% | x | -3%
COc1cccc(CN(C)C(=O)c2cc3cc(Br)ccc3[nH]2)c1 | x | 10% | x | x | x
Cc1ccc(CNC(=O)CN(C)C(=O)c2ccc3c(c2)nnn3C)cc1 | x | 13% | x | x | x
O=C(O)C(Sc1cnc2ccccc2n1)c1ccccc1 (configuration not stated) | x | -15% | x | x | x
CC(OC(=O)c1cc(-c2ccco2)nc2ccccc12)C(=O)NC(=O)NC1CCCCC1 (configuration not stated) | x | 7.9µM* | x | x | x
O=C(NCc1n[nH]c(=S)n1-c1cccc(C(F)(F)F)c1)c1ccc(S(=O)(=O)N2CCCC2)cc1 | 13µM* | u | -5% | -14% | -24%
CCCC(=O)Nc1ccc2c(c1)nc(CN1CCN(C(C)=O)CC1)n2C | 50µM* | 0% | -4% | -1% | 14%
Cn1c2[n+](c3ccc(Cl)cc3c1=O)Cc1ccccc1-2 | 28µM* | u | 0% | -16% | -9%
O=C(NC(=S)Nc1ccccc1N1CCCC1)c1ccc([N+](=O)[O-])cc1 | 11µM* | u | -1% | u | -12%
Cc1ccc(S(=O)(=O)CC(c2ccccc2)N2CCCCC2)cc1 (configuration not stated) | 50µM* | -10% | -4% | 21% | -2%
COc1cnc(-c2ccccn2)nc1Oc1ccccc1 | -4% | 0% | 5% | 7% | 21%
COc1ccc(CN(C(=O)c2ccco2)c2ccc(CC(=O)NCc3ccccc3)cc2)cc1 | x | -10% | x | x | x
O=C(c1ccccc1)c1ccc(OCC(O)CNCc2cccc(Cl)c2)cc1 (configuration not stated) | 30%[0.501 µM] | u | -15% | 89µM* | 7%
Oc1ccccc1C(=S)N1CCN(c2cccc(Cl)c2)CC1 | -9%[0.501 µM] | u | -3% | 16µM* | 89µM*
N#Cc1ccc(SCc2ccccc2)cc1SCc1ccccc1 | x | 14% | x | x | x
Cc1ccc2nc(C3CCN(Cc4ccc(C#N)cc4)CC3)[nH]c(=O)c2c1 | x | -12% | x | x | x
CC1=CC2=NC(=O)/C(=C\c3cccn3CCOc3cc(C)cc(C)c3)C(=N)N2O1 | 40µM* | -3% | -3% | u | 1%
CCOC(=O)Cc1ccc(NC(=O)N2CCC(CN3CCc4ccccc4C3)CC2)cc1 | x | -21% | x | x | x
O=C(OCCCc1ccccc1)c1cccnc1 | x | 44% | x | x | x
Cc1nn(-c2ccccc2)c(N)c1C(c1ccc(C(C)C)cc1)c1c(C)nn(-c2ccccc2)c1N | 13µM* | 1% | 0% | 4% | 8%
O=C(NCc1ccc(N2CCCC2)nc1)c1cc(Cl)ccc1O | x | 6% | x | x | x
SMILES | G9a inh | ALOX12 inh | GRP78 ERSR act | Sfp inh | VDR inh
O=C(CN1C2=NCCCN2c2ccccc21)c1ccc(Br)s1 | 50µM* | 0% | -4% | -20% | 22%
O=C1/C(=C\c2cccs2)Sc2ccc3ccccc3c21 | 7.9µM* | -25% | -6% | -1% | -6%
CCC(=O)NC(=S)Nc1ccccc1C(=O)NC1CCCCC1 | -25%[59 µM] | -9% | -2% | 0% | 6%
Cn1c(=O)c(-c2cccc(Cl)c2)c(O)c2ccccc21 | x | 199% | 0% | x | -24%
COc1cc(/C=C/CN2CCN(CCC(C)C)C(CCO)C2)ccc1O (configuration not stated) | 71µM* | -2% | -3% | -1% | -8%
Cc1cccc(C)c1-n1nnnc1SCC(=O)N1CCNC1=O | 45µM* | 0% | -4% | x | -1%
O=C(N/N=C/c1ccc(Br)cc1)c1cc[n+](Cc2ccccc2)cc1 | u | -18% | -3% | 79µM* | -6%
CCOc1ccccc1Oc1coc2cc(OC(=O)c3ccccc3F)ccc2c1=O | x | -2% | x | x | x

Assay outcomes deposited in PubChem BioAssay by National Center for Advancing Translational Sciences (NCATS).
